Drawing on PubChem BioAssay AID1986 (Sanford-Burnham Center for Chemical Genomics, 2009), this text covers inhibition for 51 compounds.

Values joined by “and” are separate entries in the source; they are usually repeats but may differ in a detail not shown here. Identical values can stand only once. Among all 290,000 compounds or so, about 890 (0.31%) were called active. No stated cut-off is given here; in the data, active means inhibition mostly above about 52% (no sharp cut-off); inactive means mostly below about 76%. The full list was thinned out, with actives kept by preference.

The assay can be described thus: cell-free HIV fusion peptide-binding blockers – biochemical, uHTS, fluorescence dequenching, primary screen (AID 1986). As to conditions: 30 min, stronger effect = higher value.
Setting [1] is: measured here: repeat confirmation average inhibition, at 18.6 µM.

A word on the inhibition: it is the relative decrease from the control value, in per cent. Turning to `CCc1cccc(NC(=O)CN(C)S(=O)(=O)c2cccs2)c1`, the inhibition (at 20 µM) is 27.6% (inactive).
As for `CCCCc1nc2cc(C(=O)N3CCNC(=O)C3)ccc2o1`, the inhibition (at 20 µM) was 0.8% (inactive).
`CC(=O)N1CC=C2C(C#N)=C(N)C(C#N)(C#N)[C@H](c3ccoc3)[C@H]2C1`: the inhibition (at 20 µM) was 29% (inactive).
As for `CN1CCC2(CC1)C1CN(C)CC=C1C(C#N)=C(N)C2(C#N)C#N` (stereo not drawn), the inhibition by setting is: (at 20 µM) 51.5% (active) and 103% (active); under setting [1], 50.3%.
With `CC12CC3CC(C)(C1)CC(C(=O)NC1=NCCS1)(C3)C2`, for the setting “at 20 µM”, the inhibition was -1.5% (inactive).
On the same count and under the same terms, to `O=C1N/C(=C/c2ccc(N3CCCC3)cc2)C(=O)N1c1ccccc1` belongs 4.9% (inactive); to `O=C1CN(/N=C/c2ccc([N+](=O)[O-])o2)C(=O)N1`, 146% (inactive); to `Clc1ccc(/C=N/NC2=Nc3cccc4cccc2c34)cc1`, 43.5% (inactive).
Consider `CCOc1ccc(C(Nc2cccnc2)c2cc(Cl)c3cccnc3c2O)cc1` (stereo not drawn), for which the inhibition (at 20 µM) was 17.1% (inactive).
For the compound `Cc1ccc(C(C(=O)NC2CCCCC2)N(Cc2ccco2)C(=O)Cn2cnc3ccccc32)cc1` (stereo not drawn), the inhibition (at 20 µM) is -1.8% (inactive).
On the same count and under the same terms, the same measure for `O=C(O)C1Nc2c(Cl)cc(Cl)cc2C2C=CCC12` (stereo not drawn): 80.1% (active); for `COc1ccc(OCC(=O)Nc2ccncc2)cc1`: 1.1% (inactive).
With `O=C(CCCSc1ccccc1)Nc1nc(-c2ccco2)c(-c2ccco2)s1`, the inhibition is 58.7% (inactive) (at 20 µM) and 2.6% under setting [1].
For `CCCN1C(=O)/C(=C/c2c(N3CCNC(=O)C3CC(=O)OC)nc3c(C)cccn3c2=O)SC1=S` (stereo not drawn), the inhibition (at 20 µM) is 148% (inactive).
Still for that read-out and setting: to `Cc1cc(-c2csc(NC(=O)c3ccc(=O)[nH]c3)n2)c(C)n1Cc1ccco1` belongs 61% (active); to `O=C(O)/C=C/C(=O)N(CC1CCCO1)C1CC(=O)N(c2c(Cl)cccc2Cl)C1=O` (stereo not drawn), 7.8% (inactive); to `CS(=O)(=O)C1=NN2C(=N)/C(=C\c3ccc(OC(=O)c4ccco4)cc3)C(=O)N=C2S1`, 47.6% (inactive).
With `CS(=O)(=O)C1=NSC2=NC(=O)/C(=C\c3ccc(-c4ccccc4)o3)C(=N)N21`, where the note is “at 20 µM”, the inhibition was 34.9% (inactive).
`COc1ccc(S(=O)(=O)/N=C2/NC(=O)/C(=C\c3cc(OC)c(OC)cc3[N+](=O)[O-])S2)cc1`: the inhibition (at 20 µM) is 27.4% (inactive).
Regarding `O=[N+]([O-])c1ccccc1OCCCNCc1ccccc1`, the inhibition (at 20 µM) is 1.6% (inactive).
As to `COc1cc2c(cc1NC(=S)NC(=O)/C=C/c1ccco1)oc1ccccc12`, the inhibition (at 20 µM) is 67.5% (active).
The same measure, in the same setting: the same measure for `CC1=CSC2=NC(=O)/C(=C\c3cccn3-c3ccc([N+](=O)[O-])cc3)C(=N)N12`: 0.3% (inactive).
Same read-out and setting: the same measure for `CC1C/C(=C/c2cccs2)C(=O)/C(=C/c2cccs2)C1` (stereo not drawn): 68.1% (active).
For `Cc1cccc(N=Nc2c(O)[nH]c3ccc(F)cc23)c1`, the inhibition (at 20 µM) is 95% (active) and the inhibition under setting [1] amounted to 136%.
On to `COc1ccccc1CNC(=O)C1CC(c2ccccc2C(F)(F)F)=NO1` (stereo not drawn), for which the inhibition (at 20 µM) is 0.6% (inactive).
For the compound `CCCCC(=O)Nc1cccn2ncnc12`, for the setting “at 20 µM”, the inhibition was 0.2% (inactive).
With `Cc1occc1-c1nnc(SCC(=O)N2CCN(c3ccccc3F)CC2)n1C`, the inhibition (at 20 µM) was 0.2% (inactive).
Turning to `S=c1[nH]nc(-c2ccccc2)n1/N=C/C=C/c1ccco1`, the inhibition (at 20 µM) was 51.2% (inactive) and the inhibition under setting [1] was -0.2%.
Consider `COc1cc(/C=C(\C#N)c2nc(-c3cc4ccccc4oc3=O)cs2)ccc1O`, for which the inhibition (at 20 µM) was 31.9% (inactive).
Turning to `COc1ccc(OC)c(C2C3CN(C(C)C)CC=C3C(C#N)=C(N)C2(C#N)C#N)c1` (stereo not drawn), where the note is “at 20 µM”, the inhibition is -0.5% (inactive).
Regarding `c1ccc2[nH]c3cc4ncnc4cc3nc2c1`, the inhibition is 59.7% (active) (at 20 µM) and 95.9% under setting [1].
`COc1ccc2c(=O)cc(-c3ccccc3F)oc2c1`: the inhibition (at 20 µM) is -1.9% (inactive).
Consider `O=C1NC(=Nc2ccccc2Cl)S/C1=C\c1cc([N+](=O)[O-])ccc1O`, for which the inhibition runs as follows: (at 20 µM) 89.1% (active); under setting [1], 124%.
Turning to `O=C(O)c1ccc(COc2ccccc2/C=C2\NC(=O)N(Cc3ccccc3)C2=O)cc1`, under “at 20 µM”, the inhibition was 31.4% (inactive).
Regarding `CNc1ccc(Br)cc(C(=O)/C=C/c2ccc(Cl)cc2Cl)c1=O`, where the note is “at 20 µM”, the inhibition is 61.5% (active).
As for `CCOc1cc([N+](=O)[O-])cc2c1C(=O)Nc1ccccc1O2`, the inhibition (at 20 µM) is 104% (active) and the inhibition under setting [1] turned out to be 57.4%.
With `Cc1c(OC(C)C(=O)NCCCN2CCCC2=O)ccc2c3c(c(=O)oc12)CCCC3` (stereo not drawn), for the setting “at 20 µM”, the inhibition is -2.1% (inactive).
On to `N#Cc1c(NC(=S)NC(=O)c2ccccc2)sc2c1CCN(CCc1ccccc1)C2`, for which the inhibition (at 20 µM) was 138% (inactive).
Still for that read-out and setting: the same measure for `COc1ccc(C(=O)NCc2nnc(SCC(=O)Nc3ccccc3F)o2)cc1`: -1.8% (inactive); for `Cc1cc(/C=C2\SC(=S)N(Cc3ccco3)C2=O)c(C)n1-c1ccccc1`: 43.7% (inactive).
In the case of `COc1cccc(OC)c1C(=O)Oc1ccc2c(c1)O/C(=C\c1ccncc1)C2=O`, the inhibition (at 20 µM) was 3.9% (inactive).
For the compound `N#CC(c1ccccc1)C1CCN(Cc2ccccc2)CC1` (stereo not drawn), for the setting “at 20 µM”, the inhibition is 0.8% (inactive).
With `CC1CCC2(CC1)Nc1ccccc1C(=O)N2c1ccccc1` (stereo not drawn), the inhibition (at 20 µM) was -0.5% (inactive).
As to `Cc1cccn2c(=O)c3cc(C(=O)NCc4cccnc4)c(=N)n(C)c3nc12`, the inhibition (at 20 µM) is -1.4% (inactive).
Regarding `Oc1ccccc1N1CCN(C(=S)NCCc2ccccc2)CC1`, the inhibition (at 20 µM) was 9.4% (inactive).
As to `COc1cc(/C=N\Nc2ccc([N+](=O)[O-])cc2)ccc1OCC(=O)Nc1ccc(C)c(C)c1`, where the note is “at 20 µM”, the inhibition is 27.8% (inactive).
As to `COc1cc(/C=C(\C#N)c2nc3ccc(C)cc3[nH]2)c([N+](=O)[O-])cc1OC`, for the setting “at 20 µM”, the inhibition was -2.7% (inactive).
Take `CN(C)CCNc1oc(-c2ccccc2F)nc1C#N`: under “at 20 µM”, the inhibition is 0.5% (inactive).
As for `CCOc1ccc(-n2cnnn2)cc1S(=O)(=O)NC1CC1`, under “at 20 µM”, the inhibition was 0.2% (inactive).
The same measure, in the same setting: the same measure for `COc1ccc(O)c(C(=O)c2cnc3nc4ccccc4n3c2)c1`: 28.4% (inactive).
As to `CSc1nc2ccccc2n1CC(=O)Nc1ccc(C)c(C)c1`, the inhibition (at 20 µM) was 0.9% (inactive).
